Assay outcomes deposited in PubChem by Broad Institute.
HSF1 inhib – HSF1 inhibitors in luciferase reporter cells, primary screen, cell-based, NIH3T3, luminescence; NIH3T3-HGL HSE-luciferase, MG132-induced, luminescence 8 h; stronger effect = lower value; activity change, negative = inhibition, % at 7.5 µM (by protocol); 300,000 compounds, 0.77% hits;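 active = more than half of replicate wells show activity change below -50%, luminescence cut by over half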;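 note: luciferase reports HSF-1 transcriptional activity via heat shock element; 0% = median of DMSO wells and -100% = zero luminescence signal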
HSF-1 act – HSF-1 activators, primary screen, NIH3T3-HGL cells, MG132 stress, luminescence, single point; activation, % at 9 µM; 300,000 compounds, 1.7% hits; NIH3T3-HGL HSF-1 luciferase reporter, 8 h; 100% = twice DMSO control signal;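 active = mean replicate activation of at least 50% with a set share of replicates each reaching 50%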;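 note: 0% = median of the neutral control wells and 100% = twice that signal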
Vif inh – HIV Vif self-association inhibitors, primary screen, imaging, HEK293T, single point | AID 602346, 2012 | inhibition, % at 7.49 µM | 340,000 compounds, 0.35% hits | HEK293T cells, Vif self-association by quenched fluorescence, 24 h; in the data active = inhibition above about 50%, passing the limit was not always enough
esBAF inh – Bmi1 luciferase reporter increase in mESCs, primary screen, esBAF inhibitor project, mouse ES cells, Bmi1 luciferase knock-in, single point | 24 h; 100% = twice the neutral-well signal | 350,000 compounds, 2% hits | reporter increase, % at 12.5 µM; in the data active = activation above about 40%;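 note: 0% = median of the plate's neutral control wells and 100% = double that signal; a rise in the Bmi1 reporter signal indicates esBAF inhibition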
Ring1 derepress – Ring1 mRNA increase in mouse ESCs, confirmation, esBAF inhibitor project, cell-based, mouse ESC, RT-qPCR, cherry-pick; shares compounds with esBAF inh; 550 tested, under 10 active; fold change at 33 µM; mouse ESC E14, Ring1 mRNA RT-qPCR fold change;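 active = Ring1 gene expression raised more than 2-fold over untreated cells in both replicates at either tested dose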;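 note: Ring1 transcript normalised to actin housekeeping signal by TaqMan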
Fgf4 repress – Fgf4 mRNA decrease in mouse ESCs, confirmation, esBAF inhibitor project, cell-based, mouse ESC, RT-qPCR, cherry-pick | shares compounds with esBAF inh | mouse ESC E14, Fgf4 mRNA qPCR fold change; stronger effect = lower value | Fgf4 expression fold change at 33 µM | 550 compounds, 4% hits;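 active = Fgf4 expression under 0.8 fold of control in both repeat measurements at one or both tested doses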;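 note: Fgf4 transcript normalised to actin in duplex TaqMan qPCR; cells exposed to compound for 24 h before lysis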
Bmi1 derepress – esBAF inhibition via Bmi1 de-repression, confirmation, cell-based, RT-qPCR, mouse ESC, single point, cherry-pick; shares compounds with esBAF inh; mouse ESE14 ES cells, Bmi1 mRNA qPCR fold; stronger effect = higher value; fold change at 33 µM; 550 tested, under 10 active; AID 743180, 2013;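 active = Bmi1 expression fold change above 6 at either tested concentration, seen in replicate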
A549 tox SP – A549 cell cytotoxicity, cytotoxicity control, plate reader, single point, cherry-pick | shares compounds with esBAF inh | cell viability change % (negative = cytotoxic), % at 25 µM, hits read low | 550 tested, under 10 active; call rule not given here
HepG2 cytotox SP – HepG2 cell cytotoxicity, cytotoxicity control, plate reader, single point, cherry-pick. stronger effect = lower value. shares compounds with esBAF inh. AID 743189, 2013. 550 compounds, 4% hits. activity change, negative = inhibition, % at 25 µM; in the data active = activity change below about -50%
HEK293 tox SP – HEK293 cell cytotoxicity, cytotoxicity control, plate reader, single point, cherry-pick | shares compounds with esBAF inh | activity change, negative = inhibition, % at 25 µM, hits read low | 550 compounds, 3% hits; in the data active = activity change below about -38%, passing the limit was not always enough
The depositor's hits bear a star; ? = inconclusive; · = not tested or not shown. The list is not random: actives were taken first. Their share in the collection is about 3.4%.

SMILES	HSF1 inhib	HSF-1 act	Vif inh	esBAF inh	Ring1 derepress	Fgf4 repress	Bmi1 derepress	A549 tox SP	HepG2 cytotox SP	HEK293 tox SP
C[C@@H]1CCCCO[C@H](CN(C)C(=O)C2CCCCC2)[C@@H](C)CN([C@H](C)CO)C(=O)c2cc(NC(=O)CCCCCC(=O)Nc3ccccc3N)ccc2O1	·	·	·	-2.6	·	·	·	·	·	·
C[C@H](NC(=O)C[C@H]1C[C@@H]2c3cc(NC(=O)c4cccnc4)ccc3O[C@@H]2[C@@H](CO)O1)c1ccccc1	·	·	·	2.8	·	·	·	·	·	·
C[C@@H]1CN([C@H](C)CO)C(=O)c2cc(NS(=O)(=O)c3cn(C)cn3)ccc2O[C@@H]1CN(C)CC1CC1	·	·	·	-5.1	·	·	·	·	·	·
CC(C)NC(=O)N[C@@H]1CC[C@@H](CCNC(=O)C2CCCC2)O[C@@H]1CO	·	·	·	-4.1	·	·	·	·	·	·
Clc1ccc(OCCCCSc2ncccn2)cc1	4.7	21.3	1.5	·	·	·	·	·	·	·
Cc1cc(CN(C)C(=O)c2cc(COc3ccc(C)c(C)c3)on2)on1	27.1	20.5	-11.1	?	·	·	·	·	·	·
CC(=O)Oc1ccc2cc(-c3ccccc3)c(=O)oc2c1	3.3	14.5	-0.5	60.3*	1.28	0.892	1.57	-14.3	-6.7	2.8
CCC(=O)N1[C@@H](CO)[C@@H]2c3ccccc3N(C(=O)c3ccncc3)C[C@@H]21	·	·	·	1.6	·	·	·	·	·	·
S=C(Nc1ccccc1)N1CCC(C2CCN(C(=S)Nc3ccccc3)CC2)CC1	-6.6	-1.9	·	·	·	·	·	·	·	·
N/C(Cc1nc(-c2ccc(F)cc2)cs1)=N\O	6.9	22.7	19.2	·	·	·	·	·	·	·
Cn1c(/C=C/c2ccc(Br)cc2)nc2ccccc2c1=O	36.6	61.5*	4.3	74.5*	1.28	?	1.58	6.4	5.8	9.2
Cc1cc2nc(N3CCN(C(=O)c4cccs4)CC3)sc2cc1C	20.9	26.4	-14.7	62.4*	1.12	?	1.36	-7.9	24.5	-10.5
COc1ccc(NC(=O)Nc2ccc3c(c2)C(=O)N([C@H](C)CO)C[C@H](C)[C@H](CN(C)C(=O)Nc2ccc(F)cc2)OCCCC[C@H](C)O3)cc1	·	·	·	4.5	·	·	·	·	·	·
O=C1CCCc2cc3c(ccc4ccccc43)cc21	·	·	-11.4	75.0*	0.845	0.815	1.2	-6.8	-38.7	16.0
COc1ccc2c(CN(C)Cc3ccccc3)cc(=O)oc2c1	·	·	·	57.2*	1.13	0.876	1.83	-13.4	-64.8*	-19.4
Cc1ccn2c(CC(C)(C)C)c(-c3ccc(F)cc3)nc2c1	·	·	-2.2	65.1*	1.16	0.967	2.07	-10.5	3.7	-2.4
O=C(C[C@@H]1C[C@H]2c3cc(NC(=O)Nc4ccccc4)ccc3O[C@H]2[C@H](CO)O1)NC1CCCCC1	·	·	·	3.8	·	·	·	·	·	·
CS(=O)(=O)c1ccccc1C(=O)Nc1ccc(-c2nc3ccccc3o2)cc1	34.8	34.0	16.1	66.7*	1.19	1.07	2.19	-5.9	0.4	4.0
COc1cc2[nH]c(C(=O)N3CCc4ccccc43)cc2c(OC)c1OC	16.0	14.9	-3.4	58.1*	0.939	1.15	2.14	4.1	0.9	-3.8
Cc1noc(C)c1NC(=O)N(C)C[C@H]1Oc2ccc(NC(=O)Nc3ccc(F)cc3)cc2CC(=O)N([C@@H](C)CO)C[C@H]1C	·	·	·	-0.8	·	·	·	·	·	·
CS(=O)(=O)c1ccccc1C(=O)Nc1ccc(-c2nc3ccccc3[nH]2)cc1	7.5	20.5	-10.0	57.5*	1.15	1.38	2	-3.1	-17.9	5.6
